The list is not random: actives were taken first. Their share in the collection is about 10%.
G9a inh – qHTS Assay for Inhibitors of Histone Lysine Methyltransferase G9a. G9a H3K9 monomethylation, AlphaScreen, 2 h. Histone-lysine N-methyltransferase EHMT2 (Homo sapiens), Q96KQ7. Potency, µM (highest dose often 102 µM), for inactives: at the top dose activity, negative = inhibition, most hits filed as inhibitors. 8.8% of 350,000 active; note: potency is the fitted concentration of half-maximal effect; nearly all actives have a fitted effect of over 75% in size
Target sequence (Q96KQ7 913-1193 limits assumed): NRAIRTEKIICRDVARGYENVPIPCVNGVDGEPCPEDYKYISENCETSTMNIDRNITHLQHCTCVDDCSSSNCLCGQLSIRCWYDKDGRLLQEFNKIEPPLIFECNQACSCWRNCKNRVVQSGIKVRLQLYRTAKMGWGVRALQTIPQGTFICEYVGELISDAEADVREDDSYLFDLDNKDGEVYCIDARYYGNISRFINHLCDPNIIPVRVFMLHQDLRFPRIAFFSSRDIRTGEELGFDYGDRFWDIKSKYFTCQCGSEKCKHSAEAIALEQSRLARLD
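Quantitative HTS format: methyltransferase activity on a biotin-tagged H3K9 peptide is measured by AlphaScreen, using a rabbit anti-monomethyl-H3K9 antibody with streptavidin donor and anti-IgG acceptor beads. Final levels are 20 nM enzyme, 500 nM peptide, 20 uM SAM; 2 h RT.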
Sfp PPTase inh – qHTS Assay for Inhibitors of Bacillus subtilis Sfp phosphopantetheinyl transferase (PPTase); 4'-phosphopantetheinyl transferase ffp (Bacillus subtilis), Q9F4F7; Biochemical Sfp PPTase activity, qHTS; Potency, µM, without a hit: largest response in the series, negative = inhibition, usual class: inhibitors; 3.5% of 310,000 active;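 note: the enzyme is Sfp with the accession as filed and its product quenches rhodamine fluorescence; potency is the fitted concentration of half-maximal effect; 0% = enzyme reaction without inhibitor and -100% = no enzyme wells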
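Fluorescence-quenching assay with 15 nM Sfp, 5 uM rhodamine-CoA and 12.5 uM BHQ-2-labelled ybbR peptide in pH 7.6 Hepes/MgCl2 buffer. Enzyme was pre-incubated with compound for 15 min at room temperature. Rate was taken from the 30-min fluorescence change (525/598 nm).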
CCT modulator – High-Throughput Screening for Modulators of Cytosolic Chaperonin Activity; purified chaperonin ATPase assay, HTRF ADP detection, 30 min; activity change, % (no concentration beside the values), hits read low; 0.3% of 360,000 active; AID 651819, 2012; in the data active = activity change below about -30%
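ATPase activity: ADP formed was measured by HTRF Transcreener (665/615 nm ratio) after 30 min at 37 deg C with 10 uM ATP. Compounds screened at one 76 uM concentration against 40 or 20 nM TRiC in Tris pH 7.4/KCl/MgCl2/DTT buffer.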
PLK1 PBD inh – qHTS for Inhibitors of PLK1-PDB (polo-like kinase 1 - polo-box domain): Primary Screen | Serine/threonine-protein kinase PLK1 (Homo sapiens), P53350 | Plk1 PBD binding of FITC phosphopeptide, fluorescence polarization | Potency, µM, for the others: max response, negative = inhibition, most hits filed as inhibitors | 2.8% of 360,000 active; note: potency is the fitted concentration of half-maximal effect; series mostly up to about 57 µM; nearly all actives have a fitted effect of over 65% in size
MmCpn inh – Inhibitors of TCP-1 ring complex (TRiC) of Methanococcus maripaludis (MmCpn): qHTS | Potency, µM (doses to about 76.9 µM), without a hit: at the highest dose activity, negative = inhibition, most hits filed as inhibitors | 0.031% of 330,000 active | purified Mm-Cpn ATPase, ADP Transcreener TR-FRET | Chaperonin Mm-Cpn (Methanococcus maripaludis); note: potency is the fitted concentration of half-maximal effect; nearly all actives have a fitted effect of over 80% in size
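ATPase turnover read by TR-FRET ADP competition (Eu cryptate antibody/ADP-d2, 665/590 nm): 10uM ATP final, 25nM Mm-CPN final, 30 min 37degC after 10-min compound preincubation, pH 7.4 Tris/KCl/MgCl2/DTT buffer.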
VDR inhibitor – Inhibitors of the vitamin D receptor (VDR): qHTS; Potency, µM, inactives show max response, negative = inhibition, hits mostly inhibitors; 0.93% of 400,000 active; Vitamin D3 receptor (Homo sapiens), P11473; VDR-SRC2-3 peptide fluorescence polarization, 2 h; note: potency is the fitted concentration of half-maximal effect
Target sequence (P11473 whole entry, looked up): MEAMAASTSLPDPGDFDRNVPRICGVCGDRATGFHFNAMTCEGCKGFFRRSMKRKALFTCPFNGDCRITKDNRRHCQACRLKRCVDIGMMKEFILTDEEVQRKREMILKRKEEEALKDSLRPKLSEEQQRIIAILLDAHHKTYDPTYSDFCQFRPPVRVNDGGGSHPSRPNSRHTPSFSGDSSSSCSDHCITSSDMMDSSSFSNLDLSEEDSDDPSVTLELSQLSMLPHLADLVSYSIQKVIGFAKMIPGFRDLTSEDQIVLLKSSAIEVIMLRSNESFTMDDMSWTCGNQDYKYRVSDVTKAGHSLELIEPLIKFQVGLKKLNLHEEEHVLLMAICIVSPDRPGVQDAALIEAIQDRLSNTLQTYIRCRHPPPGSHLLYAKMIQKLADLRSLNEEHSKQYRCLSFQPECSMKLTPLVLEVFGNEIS
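Fluorescence polarization assay measuring small-molecule disruption of VDR binding to the coregulator peptide SRC2-3. Compounds were pin-transferred (23 nl) into the reagent mix and incubated 2 h at room temperature before reading.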
Numbers without * were called inactive; ? = inconclusive; nt = not tested or not shown; [ ] = another dose, or the depositor's remark. Unless noted, calls come from the whole dose curve; as a rule, active = well fitted curve in the direction sought with a large enough effect; inconclusive = small, poorly fitted or top-dose-only effect, or another doubt; inactive = no such curve, though single readings can be large; an effect the other way counts as inactive or inconclusive. Unless noted, % is set by controls: 0 for no effect and ±100 for the full control effect.

SMILES	G9a inh	Sfp PPTase inh	CCT modulator	PLK1 PBD inh	MmCpn inh	VDR inhibitor
CN(C)c1ccc(C(=O)OCC(=O)NC2CCCCCC2)cc1	-4%	-18%	-2	-10%	0%	4%
CCOC(=O)N[C@H](Cc1c[nH]c2ccccc12)C(=O)Nc1cccc(Cl)c1	5%[59 µM]	nt	nt	nt	nt	-8%
CC1CCN(S(=O)(=O)c2ccc(N/N=C(/C#N)C(N)=O)cc2)CC1	6%[2.33 µM]	2%	0	-9%	1%	19%
COc1ccccc1-n1c(-c2ccc(Cl)cc2)c[nH]c1=S	?	-13%	-5	-4%	0%	-25%
O=C1ON=C(c2ccccc2)/C1=C\c1ccco1	32µM*	14µM*	0	9.5µM*	0%	?
c1ccc(OCCCCN2CCCCC2)cc1	7%[59 µM]	19%	-6	2%	1%	2%
CC(C)(C)C(=O)NCCCC(=O)O	5%[12.7 µM]	5%	nt	nt	nt	3%
CC(C)(C)OC(=O)NCCCC[C@H](NC(=O)c1[nH]cnc1C(=O)Nc1ccc(CNC(=O)OC(C)(C)C)cc1)C(=O)OC(C)(C)C	28%[59 µM]	23%	0	-2%	1%	-6%
COCCNC(=O)c1cc2c(=O)n3cccc(C)c3nc2n1C	28µM*	18%	-2	0%	-3%	-18%
Cc1nc(CCNC(=O)CC2C(=O)NCCN2Cc2ccccc2)nc2c1CCC2 (stereo not drawn)	50µM*	-4%	-4	-6%	1%	-11%
CC1=CC(C)(C)N(C(=O)CSc2nncn2C)c2ccccc21	13%[59 µM]	21%	1	-3%	0%	1%
CCCCN(CCCC)S(=O)(=O)c1ccc2oc(C(=O)NCc3ccc(C)cc3)c(C)c2c1	-22%[59 µM]	nt	nt	nt	nt	5%
O=C(O)CCc1ccc(-c2cccs2)n1CCC(=O)O	20µM*	7.9µM*	-2	-11%	-4%	9%
CCCCOC(=O)C(C)Nc1n[nH]c(=S)[nH]c1=O (stereo not drawn)	?	50µM*	-1	27µM*	?	-15%
Cn1cccc1/C=C1\SC(=S)N(NC(=O)c2cccc(Cl)c2)C1=O	22µM*	-24%	-3	35%	-5%	-19%
Cc1cc(C(=O)CSc2ncccn2)c(C)n1Cc1ccco1	45µM*	56µM*	-2	-6%	1%	13%
COc1ccc(NCc2cc3ccccc3[nH]c2=O)cc1	50µM*	7%	-2	-10%	?	-23%
NC(=O)C1CCN(c2nc(-c3ccccc3Cl)cs2)CC1	nt	nt	nt	nt	2%	nt
CC1=NN(c2ccc(C)cc2C)C(=O)C1C(c1cccc(O)c1)C1C(=O)N(c2ccc(C)cc2C)N=C1C (stereo not drawn)	-6%[59 µM]	-4%	-4	27µM*	-15%	?
Cc1ccc(CNC(=O)C(C)n2ccc3cc(S(=O)(=O)N4CCCC4)ccc32)cc1 (stereo not drawn)	-5%[59 µM]	nt	nt	nt	nt	-2%
O=C(Nc1ccc(S(=O)(=O)N2CCOCC2)cc1)c1c(F)cccc1F	35µM*	-28%	-2	-19%	0%	-14%
CC(C)=CCC/C(C)=C/CO/N=C1/[C@H]2O[C@@H]2[C@@H](O)[C@H]2[C@H]1CCn1c(=O)n(Cc3cc4c(cc3Cl)OCO4)c(=O)n12	nt	23%	nt	nt	nt	nt
Cc1ccc[n+](CC(=O)c2ccc(-c3ccccc3)cc2)c1	-3%[59 µM]	-10%	0	1%	-1%	-7%
Cc1cc2c(c(=O)n1Cc1ccccn1)C(C(C)C)C(C#N)=C(N)O2 (stereo not drawn)	-5%	30%	1	?	1%	-17%
COC(=O)Nc1ccc(Cl)c(Cl)c1	nt	11%	nt	nt	nt	6%
SMILES	G9a inh	Sfp PPTase inh	CCT modulator	PLK1 PBD inh	MmCpn inh	VDR inhibitor
CCN(CC)CCN(C(=O)CCS(=O)(=O)c1ccccc1)c1nc2c(C)cc(C)cc2s1	45µM*	4%	0	-1%	1%	-22%
C/C=C\C=C/C(=O)Nc1cccc(C2=NOC3(C2)C[C@@H](C(N)=O)N(C(=O)/C=C/C=C\C)C3)c1 (stereo partly drawn)	?	3.5µM*	-3	?	0%	?
NS(=O)(=O)c1ccc(-c2ccc(C=O)o2)cc1	-42%	12%	1	-4%	-2%	-2%
CC(=O)Nc1ccc2c(CSc3nnc(-c4cccnc4)n3-c3ccc(C)cc3C)cc(=O)oc2c1	8.9µM*	-14%	0	-4%	-18%	8%
COc1ccccc1CNC(=O)C1CCN(S(=O)(=O)Cc2ccccc2)CC1	?	nt	nt	nt	nt	18%
Cc1ccc(NC(=O)c2cc(S(=O)(=O)N3CCc4ccccc43)ccc2F)cc1Cl	-8%[59 µM]	nt	nt	nt	nt	13%
O=C(CSc1nnc(-c2cccnc2)n1Cc1ccco1)N1c2ccccc2Sc2ccccc21	?	3.5µM*	0	-9%	1%	9%
O=C1NN(c2ccccc2)C(=O)/C1=C/c1ccc(-c2ccc(C(=O)O)cc2)o1	nt	-1%	0	21µM*	1%	?
OC(CNCC(c1ccc(Cl)cc1Cl)c1c[nH]c2ccccc12)c1ccccc1 (stereo not drawn)	50µM*	50µM*	2	-3%	2%	2%
O=C(O)c1cccc(Nc2ccc3nonc3c2[N+](=O)[O-])c1	-2%	23%	-1	-11%	0%	-3%
COc1ccc(N2CC(C(=O)Nc3ccccc3N3CCCC3)CC2=O)c(OC)c1 (stereo not drawn)	50µM*	nt	-1	-3%	-5%	-11%
O=c1[nH]n2c(=O)c3c([nH]c2c1N=Nc1cccc(C(F)(F)F)c1)CCCC3	-16%[59 µM]	11%	-3	?	0%	-1%
Cc1cccc(C)c1Nc1nnc(SCC(=O)c2ccc3c(c2)NC(=O)CO3)s1	11µM*	10%	-3	-3%	-4%	-5%
CCOc1ccc(OCC)c(C2C(C#N)=C(N)N(c3cccnc3)C3=C2C(=O)CC(C)(C)C3)c1 (stereo not drawn)	50µM*	32µM*	-2	-7%	0%	8%
COc1ccc(CN2CCN(CC3CC3)CC2CCO)cc1C (stereo not drawn)	4%	5%	-1	8%	-2%	?
COCCCn1c(SCC(N)=O)nnc1-c1ccccc1	17%[59 µM]	2%	-1	-11%	2%	2%
Cc1nnc(CN(C)C(=O)CC2C(=O)NCCN2Cc2ccccc2C)o1 (stereo not drawn)	35µM*	5%	2	-13%	0%	0%
O=C(O)c1ccc(-c2sc(Nc3ccccc3)n[n+]2-c2ccc(F)cc2)cc1	40µM*	-14%	2	-30%	-3%	-6%
CCCC(=O)Nc1nc(-c2ccc(Cl)s2)cs1	15%	11%	-1	-6%	-5%	-20%

Bioassay records from PubChem.
